Experimental data reported in PubChem BioAssay (Tox21).
A number with no mark means an inactive call. Inconclusive results are not listed. Where a call stands in place of a potency, no number is given. Active and inactive are the calls of the source. Unless noted, the call rests on the fitted dose curve; in most records, active means well fitted curve in the direction sought with a large enough effect in the repeat runs; inconclusive means weak or mixed curves; inactive means no such curve, though single readings can be large; an effect the other way counts as inactive or inconclusive.

Key:
[1] = qHTS assay to identify small molecule HDAC inhibitors (AID 1259364); further: potency means the concentration at half of the fitted maximal effect;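 further: wild-type HCT-116 cells with endogenous class I/II HDAC activity; nearly all actives have a fitted effect of over 45% in size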; on activity change, negative = inhibition: top concentration of the series differs between compounds
Summary of the method: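 Read-out: luminescence of HDAC-Glo I/II reagent, 30 min RT, reflecting class I/II deacetylase activity in whole HCT-116 cells pre-exposed 2 h to DMSO-dissolved compounds.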

[2] = qHTS assay to identify small molecule agonists of the sonic hedgehog signaling (Shh) pathway - cell viability counter screen (AID 1259366); further: nearly all actives have a fitted effect of over 50% in size
Summary of the method: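 Compounds in DMSO were pin-transferred onto 3T3 Gli1-Luc cells that had settled 4hr; plates then stood 24hr at 37C and 5% CO2. One hour before the end, CellTiter-Fluor was added and fluorescence recorded.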

[3] = qHTS assay to identify small molecule agonists of the sonic hedgehog signaling (Shh) pathway (AID 1259368; calls by dose curve;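 further: NIH/3T3-derived 3T3Gli1-Luc cells carrying a stable Gli1-driven firefly luciferase reporter; series mostly up to about 92 µM; nearly all actives have a fitted effect of over 15% in size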)
Summary of the method: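 A Gli1 transcriptional response element controlled firefly luciferase in 3T3Gli1-Luc cells. Compounds and a positive control were added 4 hr after plating, and cells were incubated a further 24 hr at 37 C before luminescence detection.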

[4] = target: Estrogen receptor beta (Homo sapiens) (UniProt Q92731); assay: qHTS assay to identify small molecule antagonists of the estrogen receptor beta (ER-beta) signaling pathway (AID 1259378; active means well fitted inhibition curve with a large enough effect in the signal ratio in the repeat runs, not every such curve was filed as active; the % refers to the signal ratio)
Summary of the method: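 ER-beta-UAS-bla HEK293T (GripTite) cells in 2% charcoal-stripped FBS medium were preincubated 6 hr at 37C, dosed with compound, then stimulated with 1 nM E2 (final) for 16 hr; beta-lactamase reporter read by B/G FRET fluorescence after 2 hr substrate loading.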

[5] = qHTS assay to identify small molecule agonists of the androgen receptor (AR) signaling pathway in the presence of an antagonist - cell viability counter screen (AID 1259379);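 further: MDA-kb2 human breast cancer cells carrying an MMTV luciferase reporter; series mostly up to about 92 µM; nearly all actives have a fitted effect of over 25% in size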
Summary of the method: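 Seed MDA-kb2 at 3,000 cells/well; incubate 5 hr, 37C, 0% CO2. Add nilutamide to 3.0uM final, then pin compounds at 15 concentrations. Incubate 16 hr. Add CellTiter-Fluor at 15 hr, read fluorescence after 1 hr.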

[6] = qHTS assay to identify small molecule agonists of the estrogen receptor beta (ER-beta) signaling pathway - cell viability counter screen (AID 1259380); further: nearly all actives have a fitted effect of over 30% in size
Summary of the method: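 CellTiter-Glo read, 30 min RT, same wells as bla assay; cells ER-beta-UAS-bla HEK293T; 16 hr compound, 37C; medium 2% charcoal-stripped FBS.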

[7] = qHTS assay to identify small molecule antagonists of the sonic hedgehog signaling (Shh) pathway - cell viability counter screen (AID 1259367); further: nearly all actives have a fitted effect of over 55% in size
Summary of the method: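 After a 4 hr settling period, 3T3 Gli1-Luc cells were treated with DMSO-dissolved chemicals and conditioned medium, kept 24 hr at 37C in 5% CO2, and assayed for viability by CellTiter-Fluor fluorescence following 1 hr reagent incubation.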

[8] = qHTS assay to identify small molecule antagonists of the sonic hedgehog signaling (Shh) pathway (AID 1259369; calls by dose curve; further: nearly all actives have a fitted effect of over 45% in size)
Summary of the method: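 For antagonist detection, the reporter line received test compounds together with conditioned medium, incubated 24hr at 37 C, 5% CO2, then luminescence was recorded following 30min room-temperature luciferase reagent incubation.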

[9] = target: Estrogen receptor beta (Homo sapiens) (UniProt Q92731); assay: qHTS assay to identify small molecule agonists of the estrogen receptor beta (ER-beta) signaling pathway (AID 1259377; active means well fitted activation curve with a large enough effect in the signal ratio in the repeat runs, not every such curve was filed as active; the % refers to the signal ratio)
Summary of the method: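 qHTS in ER-beta-UAS-bla HEK293T cells: 6 hr settling, then 16 hr compound at 37C, then LiveBLAzer substrate 2 h at RT before fluorescence reading.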

[10] = qHTS assay to identify small molecule HDAC inhibitors - cell viability counter screen (AID 1259365); further: series mostly up to about 92 µM; nearly all actives have a fitted effect of over 50% in size
Summary of the method: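 HCT-116 wild-type, overnight attachment; 2hr drug exposure, 37C; CellTiter-Glo luminescent ATP readout after 30min RT.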

Chain of Estrogen receptor beta (Homo sapiens) (Q92731 whole entry, looked up): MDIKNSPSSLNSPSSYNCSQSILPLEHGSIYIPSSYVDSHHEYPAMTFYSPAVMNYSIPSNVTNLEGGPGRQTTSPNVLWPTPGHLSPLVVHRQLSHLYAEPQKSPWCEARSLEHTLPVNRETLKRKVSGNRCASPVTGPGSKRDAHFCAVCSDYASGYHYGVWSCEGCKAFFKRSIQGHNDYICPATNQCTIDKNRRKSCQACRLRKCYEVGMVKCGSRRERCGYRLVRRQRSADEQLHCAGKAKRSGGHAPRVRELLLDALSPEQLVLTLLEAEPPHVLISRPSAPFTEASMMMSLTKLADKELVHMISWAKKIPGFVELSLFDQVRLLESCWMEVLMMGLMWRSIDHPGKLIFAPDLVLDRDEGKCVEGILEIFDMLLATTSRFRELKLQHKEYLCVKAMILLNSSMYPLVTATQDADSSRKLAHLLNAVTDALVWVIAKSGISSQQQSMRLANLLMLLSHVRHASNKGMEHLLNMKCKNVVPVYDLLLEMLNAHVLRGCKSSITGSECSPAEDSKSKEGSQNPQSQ

## CC(C)OC(=O)CCC(=O)OC(C)C
[1]
  Potency: inactive
[2]
  outcome: inactive
[3]
  outcome: inactive
[4]
  Potency: inactive
[5]
  outcome: inactive
[6]
  outcome: inactive

## O=Cc1cc2ccccc2o1
[1]
  Potency: inactive
[7]
  outcome: inactive
[3]
  outcome: inactive
[8]
  Potency: inactive
[5]
  outcome: inactive
[6]
  outcome: inactive

## ONc1ccccc1
[1]
  Potency: 27 µM (active)
[2]
  outcome: inactive
[7]
  outcome: inactive
[3]
  outcome: inactive
[6]
  outcome: inactive

## CC(C)=CCC[C@@](C)(O)[C@H]1CC=C(C)CC1
[1]
  Potency: inactive
[7]
  outcome: inactive
[3]
  outcome: inactive
[4]
  Potency: inactive
[6]
  outcome: inactive

## N[C@@H](CSCCCO)C(=O)O
[1]
  activity change, negative = inhibition: -2.63% [at 19 µM]
[2]
  viability change, negative = cytotoxic: -0.254% [at 19 µM]
[7]
  viability change, negative = cytotoxic: 1.48% [at 19 µM]
[3]
  activity change: 0.782% [at 18.9 µM]
[9]
  activation: -2.61% [at 19 µM]
[4]
  activity, negative = inhibition: 0.481% [at 19 µM]
[5]
  activity change, negative = cytotoxicity: -1.46% [at 19 µM]
[6]
  activity change, negative = cytotoxicity: 7.76% [at 19 µM]

## c1ccc(B(c2ccccc2)c2ccccc2)cc1
[10]
  outcome: inactive
[2]
  outcome: inactive
[7]
  outcome: inactive
[3]
  outcome: inactive
[5]
  outcome: inactive

## N#CCC(=O)NN
[1]
  Potency: inactive
[2]
  outcome: inactive
[7]
  outcome: inactive
[3]
  outcome: inactive
[8]
  Potency: inactive
[5]
  outcome: inactive
[6]
  outcome: inactive

## CO[Si](CCCn1c(=O)n(CCC[Si](OC)(OC)OC)c(=O)n(CCC[Si](OC)(OC)OC)c1=O)(OC)OC
[1]
  Potency: inactive
[2]
  outcome: inactive
[7]
  outcome: inactive
[3]
  outcome: inactive
[8]
  Potency: inactive
[6]
  outcome: inactive

## CC(=O)OC1CCCCC1C(C)(C)C (configuration not stated)
[1]
  Potency: inactive
[2]
  outcome: inactive
[7]
  outcome: inactive
[3]
  outcome: inactive
[8]
  Potency: inactive
[4]
  Potency: inactive
[5]
  outcome: inactive
[6]
  outcome: inactive

## CC(C)OC(=O)OCOP(=O)(CO[C@H](C)Cn1cnc2c(N)ncnc21)OCOC(=O)OC(C)C
[1]
  Potency: inactive
[7]
  outcome: inactive
[3]
  outcome: inactive
[8]
  Potency: inactive
[9]
  Potency: inactive
[4]
  Potency: inactive
[5]
  outcome: inactive
[6]
  outcome: inactive

## OC1OCCOC1O (configuration not stated)
[1]
  Potency: inactive
[2]
  outcome: inactive
[7]
  outcome: inactive
[3]
  outcome: inactive
[8]
  Potency: inactive
[5]
  outcome: inactive
[6]
  outcome: inactive

## N[C@@H](Cc1ccc(O)cc1)C(=O)O
[1]
  activity change, negative = inhibition: 6.85% [at 8.39 µM]
[2]
  viability change, negative = cytotoxic: -1.95% [at 8.39 µM]
[7]
  viability change, negative = cytotoxic: 0.133% [at 8.39 µM]
[3]
  activity change: -0.171% [at 8.39 µM]
[8]
  activity change, negative = inhibition: 29.1% [at 8.39 µM]
[9]
  activation: 4.88% [at 8.39 µM]
[4]
  activity, negative = inhibition: -4.71% [at 8.39 µM]
[6]
  activity change, negative = cytotoxicity: 10.1% [at 8.39 µM]

## O/N=C/C=N/O
[1]
  Potency: inactive
[2]
  outcome: inactive
[3]
  outcome: inactive
[9]
  Potency: inactive
[4]
  Potency: inactive
[5]
  outcome: inactive
[6]
  outcome: inactive

## CC(=O)Nc1ccc(OC(=O)c2ccccc2OC(C)=O)cc1
[1]
  Potency: 23.7 µM (active)
[2]
  outcome: inactive
[7]
  outcome: inactive
[3]
  outcome: inactive
[5]
  outcome: inactive
[6]
  outcome: inactive
